A word on the AC50: it is the concentration at which the activity in the assay is half-maximal.

Here are results for 23 compounds from PubChem BioAssay (EPA / NIEHS).

Values joined by “and” are separate entries in the source; they are usually repeats but may differ in a detail not shown here. Identical values can stand only once. A structure can be active in one record and inactive in another. Active and inactive are the calls of the source. The calls were made as follows: active = hit-call score of the fitted dose curve at least 0.9, where 1 is the maximum; inactive = score below 0.9.

Test [1] in a line: ATG_CRE_CIS: Attagene CIS-FACTORIAL HepG2 Assay for human cAMP Responsive Element (CRE) binding protein 3 (AID 2282926). Conditions: HepG2 CRE cis-reporter, Attagene multiplexed mRNA; actives raise or lower the signal. The procedure, abridged: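 HepG2 cells transiently transfected with a multiplexed reporter library (CRE-driven unit among them) were dosed for 24 h. Reporter mRNA was quantified by RT-PCR, fluorescent labelling, HpaI digestion and capillary electrophoresis, with bidirectional fitting against DMSO baseline.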

Test [2] can be described thus: ATG_BRE_CIS: Attagene CIS-FACTORIAL HepG2 Assay for human Bone Morphogenetic Protein (BMP) Response Element (BRE) (AID 2282933). Conditions: HepG2 BMP response element reporter, Attagene transcription factor profiling; actives raise or lower the signal. In outline: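 Read-out: reporter mRNA induction quantified by RT-PCR and capillary electrophoresis after 24 h chemical exposure of transfected HepG2 cells. Endogenous factor activity on the BMP response element; gain or loss fitted against DMSO baseline.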

Test [3] has as its target Transcription factor E2F1 (Homo sapiens) (UniProt Q01094). Briefly: ATG_E2F_CIS: Attagene CIS-FACTORIAL HepG2 Assay for human E2F Transcription Factor 1 (AID 2282935). Conditions: HepG2 Attagene cis-reporter, E2F reporter RNA transcripts; actives raise or lower the signal. In outline:
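Endogenous E2F1 activity read through cis-promoter reporter units transfected into HepG2. After 24 h compound treatment, reporter mRNA measured by RT-PCR, HpaI digestion and capillary electrophoresis. Bidirectional fit versus DMSO.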

Test [4] addresses CCAAT/enhancer-binding protein beta (Homo sapiens) (UniProt P17676). Briefly: ATG_C_EBP_CIS: Attagene CIS-FACTORIAL HepG2 Assay for human CCAAT/Enhancer Binding Protein (C/EBP) beta (AID 2282927). Conditions: HepG2 Attagene cis-factorial transcription factor reporter; actives raise or lower the signal. The procedure, abridged:
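Transiently transfected HepG2 (MRTU library, endogenous TF-driven promoters); 24 h dosing; total RNA → oligo(dT) RT → PCR → 6-FAM primer extension → HpaI digest → CE; fit bidirectionally vs DMSO.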

Test [5] is described as follows: ATG_CMV_CIS: Attagene CIS-FACTORIAL HepG2 Assay for human CMV (Internal Marker) (AID 2282928).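 Also: endpoint acts as a background internal control marker rather than a target.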 Conditions: HepG2 CMV promoter reporter, transcription factor profiling; actives raise or lower the signal. In outline:
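After transient transfection of HepG2 with reporter transcription units driven by cis-regulatory promoters, cells receive test chemical for 24 h. Labeled reporter amplicons, digested with HpaI, are sized and quantified by capillary electrophoresis against DMSO.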

The nature of test [6]: ATG_DR4_LXR_CIS: Attagene CIS-FACTORIAL HepG2 Assay for human Liver X Receptor (LXR), DR4 submotif (AID 2282929). The note with it: HepG2 Attagene DR4 cis-reporter, mRNA transcription; actives raise or lower the signal. In outline:
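HepG2 cells were transiently transfected with multiple cis-regulated reporter units and dosed for 24 hours. The DR4 reporter mRNA was quantified by RT-PCR, 6-FAM labelling and capillary electrophoresis. Bidirectional fits used DMSO as baseline.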

In test [7] the target is Aryl hydrocarbon receptor (Homo sapiens) (UniProt P35869). Briefly: ATG_Ahr_CIS: Attagene CIS-FACTORIAL HepG2 Assay for human Aryl Hydrocarbon Receptor (Ahr) (AID 2282930). The note with it: HepG2 AhR cis-factorial reporter transcription; actives raise or lower the signal. In outline:
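Read-out: reporter mRNA quantified by RT-PCR with fluorescent primer extension and capillary electrophoresis. Human HepG2 liver cells carried transfected cis-promoter reporter units and were exposed to chemical for 24 h; gain or loss fitted relative to DMSO.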

Test [8] can be described thus: ATG_AP_1_CIS: Attagene CIS-FACTORIAL HepG2 Assay for human Activator Protein 1 (AP-1) (AID 2282931). Conditions: HepG2 Attagene cis-factorial AP-1 reporter mRNA; actives raise or lower the signal. In outline: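 HepG2 cells transiently transfected with cis-element-driven reporter transcription units, dosed for 24 hours. Reporter mRNA measured by RT-PCR, 6-FAM labelling, HpaI digestion and capillary electrophoresis. Bidirectional fitting against DMSO baseline.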

The nature of test [9]: ATG_AP_2_CIS: Attagene CIS-FACTORIAL HepG2 Assay for human Activator Protein 2 (AP-2) (AID 2282932). The note with it: HepG2 AP-2 cis-reporter, Attagene transcription factor profiling; actives raise or lower the signal. In outline:
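HepG2 cells transiently transfected with cis-element reporter units and exposed for 24 h. Reporter mRNA measured by RT-PCR, FAM labelling, HpaI digestion and capillary electrophoresis. Changes in either direction fitted relative to DMSO.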

Test [10] addresses Retinoic acid receptor alpha (Homo sapiens) (UniProt P10276). Briefly: ATG_DR5_RAR_CIS: Attagene CIS-FACTORIAL HepG2 Assay for human Retinoic Acid Receptor Alpha (RARE), DR5 submotif (AID 2282934).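 As to AC50: reporter responds to endogenous RAR alpha beta and gamma in HepG2 not RARA alone.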 The note with it: HepG2 Attagene cis-factorial RARE DR5 reporter, mRNA; actives raise or lower the signal. The procedure, abridged:
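Read-out: DR5-driven reporter transcript measured by RT-PCR, 6-FAM primer extension, HpaI digest and capillary electrophoresis. Human HepG2 liver cells carry transiently transfected cis-element reporter constructs; dosing lasts 24 h. Gain or loss of signal fitted against DMSO baseline.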

Sequence of Transcription factor E2F1 (Homo sapiens) (Q01094 whole entry, looked up): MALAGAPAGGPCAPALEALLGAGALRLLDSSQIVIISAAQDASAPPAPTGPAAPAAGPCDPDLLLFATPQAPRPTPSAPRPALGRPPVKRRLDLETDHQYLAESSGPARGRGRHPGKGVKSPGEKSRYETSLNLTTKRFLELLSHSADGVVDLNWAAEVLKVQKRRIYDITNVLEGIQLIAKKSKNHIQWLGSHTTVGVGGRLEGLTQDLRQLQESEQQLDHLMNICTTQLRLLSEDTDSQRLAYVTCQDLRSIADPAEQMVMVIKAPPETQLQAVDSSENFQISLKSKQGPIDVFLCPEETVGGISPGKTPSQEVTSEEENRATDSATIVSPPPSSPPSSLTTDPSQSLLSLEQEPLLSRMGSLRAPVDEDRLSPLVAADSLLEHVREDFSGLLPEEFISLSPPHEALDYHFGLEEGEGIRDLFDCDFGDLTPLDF
Sequence of Retinoic acid receptor alpha (Homo sapiens) (P10276 whole entry, looked up): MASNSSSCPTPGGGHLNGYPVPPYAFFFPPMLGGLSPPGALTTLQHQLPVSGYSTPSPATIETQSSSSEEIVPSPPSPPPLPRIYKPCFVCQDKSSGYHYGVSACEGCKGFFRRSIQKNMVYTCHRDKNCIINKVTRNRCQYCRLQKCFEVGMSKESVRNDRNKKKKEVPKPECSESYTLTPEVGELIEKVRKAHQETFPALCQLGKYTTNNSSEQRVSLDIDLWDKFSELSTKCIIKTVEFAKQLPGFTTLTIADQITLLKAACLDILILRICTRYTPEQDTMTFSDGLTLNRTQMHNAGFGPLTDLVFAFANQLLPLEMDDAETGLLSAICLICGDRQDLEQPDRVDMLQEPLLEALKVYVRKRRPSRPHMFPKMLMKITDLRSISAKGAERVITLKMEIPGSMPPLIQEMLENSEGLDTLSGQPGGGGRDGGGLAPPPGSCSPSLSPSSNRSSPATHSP
Sequence of Aryl hydrocarbon receptor (Homo sapiens) (P35869 whole entry, looked up): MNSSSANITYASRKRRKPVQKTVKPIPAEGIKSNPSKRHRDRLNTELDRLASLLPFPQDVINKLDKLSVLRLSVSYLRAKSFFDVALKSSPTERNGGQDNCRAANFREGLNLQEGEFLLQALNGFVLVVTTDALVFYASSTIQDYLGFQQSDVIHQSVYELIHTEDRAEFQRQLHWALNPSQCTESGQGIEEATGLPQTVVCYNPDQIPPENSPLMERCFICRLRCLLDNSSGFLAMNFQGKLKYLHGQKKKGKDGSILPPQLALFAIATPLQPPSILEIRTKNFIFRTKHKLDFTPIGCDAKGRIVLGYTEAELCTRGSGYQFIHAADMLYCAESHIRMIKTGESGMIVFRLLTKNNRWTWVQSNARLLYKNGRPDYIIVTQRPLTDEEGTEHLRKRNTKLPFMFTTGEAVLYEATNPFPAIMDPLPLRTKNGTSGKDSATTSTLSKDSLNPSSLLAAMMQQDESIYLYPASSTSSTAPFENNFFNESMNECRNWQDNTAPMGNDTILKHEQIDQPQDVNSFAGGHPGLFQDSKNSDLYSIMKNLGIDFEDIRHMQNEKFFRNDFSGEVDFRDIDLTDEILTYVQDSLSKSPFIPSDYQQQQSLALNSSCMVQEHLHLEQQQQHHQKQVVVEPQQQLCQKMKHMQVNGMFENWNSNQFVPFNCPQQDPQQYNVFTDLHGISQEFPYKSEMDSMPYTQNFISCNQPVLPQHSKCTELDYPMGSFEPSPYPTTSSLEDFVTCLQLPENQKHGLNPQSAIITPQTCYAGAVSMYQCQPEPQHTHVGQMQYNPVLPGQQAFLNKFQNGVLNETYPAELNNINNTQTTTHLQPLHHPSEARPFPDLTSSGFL
Sequence of CCAAT/enhancer-binding protein beta (Homo sapiens) (P17676 whole entry, looked up): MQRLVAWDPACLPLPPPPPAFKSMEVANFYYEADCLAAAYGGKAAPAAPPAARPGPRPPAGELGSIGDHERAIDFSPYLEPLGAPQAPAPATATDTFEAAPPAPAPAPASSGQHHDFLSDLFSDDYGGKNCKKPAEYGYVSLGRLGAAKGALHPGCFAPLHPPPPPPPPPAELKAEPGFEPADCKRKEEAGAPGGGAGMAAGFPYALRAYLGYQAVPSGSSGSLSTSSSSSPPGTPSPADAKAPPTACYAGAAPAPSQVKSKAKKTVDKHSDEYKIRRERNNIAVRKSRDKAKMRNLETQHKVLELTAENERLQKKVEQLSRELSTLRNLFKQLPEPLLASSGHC

Consider `C[C@@H]1C[C@@H]([C@H](O)CC2CC(=O)NC(=O)C2)C(=O)[C@@H](C)C1`, for which the AC50 in test [1] is 11.1 µM (active); in test [2] it was 16.6 µM (active) and 5.79 µM (active) and 22.8 µM (active); in test [3], 573 nM (active) and 632 nM (active). Also, the call in [1], in [2] and in [3] was inactive.

As to `O=C(O)Cc1ccccc1`, the result in test [1], in test [4], in [5], in [6], in [7] and in test [8] was inactive. Besides, the outcome in test [9], in test [2], in test [10] and in [3] was inactive.

On to `C(=NC1CCCCC1)=NC1CCCCC1`, for which the compound was classed as inactive in test [1], in test [4], in test [5], in [7], in test [8] and in test [9]. Further, the result in [10] and in [3] was inactive. In addition, the AC50 in [6] is 33.4 µM (active); in [2], 2.69 µM (active).

As to `C=CCc1ccc(OC)cc1`, the compound was classed as inactive in [1], in test [4], in test [5], in test [6], in test [7] and in [8]. The result in test [9], in test [2] and in test [3] was inactive.

As for `[O-][Cl+2]([O-])O`, the outcome in test [1], in [4], in test [5], in test [6], in [7] and in test [8] was inactive. Further, the result in test [9], in [2], in test [10] and in test [3] was inactive.

`C[C@@H](Oc1ccc(Cl)cc1Cl)C(=O)O`: the call in test [1], in test [4], in [5], in [6], in test [7] and in [8] was inactive. In addition, the result in [9], in test [2], in [10] and in test [3] was inactive.

As for `CCC[CH2][Sn]([CH2]CCC)([CH2]CCC)[O]C(=O)c1ccccc1`, the result in test [1], in test [5], in test [6], in test [7], in test [8] and in [9] was inactive. Further, the compound was classed as inactive in test [3]. In addition, the values for the AC50 in test [4] and in [2] were 0.0581 µM (active) and 0.218 µM (active), respectively.

For `COc1ccc(C=O)cc1`, the call in [1], in test [4], in [5], in [6], in test [7] and in test [8] was inactive. The compound was called inactive in [9], in [2] and in test [3].

`COc1cccc(C=O)c1`: the compound was classed as inactive in test [1], in test [4], in [5], in [6], in test [7] and in test [8]. For the same compound, the outcome in test [9], in test [2], in [10] and in test [3] was inactive.

As for `CC(C)(c1ccc(OCC2CO2)cc1)c1ccc(OCC2CO2)cc1` (centres undefined), the AC50 in test [1] was 36 µM (active); in test [4], 51.6 µM (active); in test [5], 49.2 µM (active); in [6] it was 25.9 µM (active); in test [8] it was 53.9 µM (active). In addition, the compound was classed as inactive in test [7], in [9], in test [2], in [10] and in [3].

In the case of `Fc1ccc(C2(Cn3cncn3)OC2c2ccccc2Cl)cc1` (centres undefined), the compound was called inactive in test [1], in test [4], in test [5], in test [6], in [8] and in test [9]. In addition, the compound was called inactive in test [10] and in [3]. In addition, the AC50 in test [7] was 13.3 µM (active); in test [2], 69.9 µM (active).

For the compound `ClCCBr`, the result in [1], in test [4], in [5], in test [6], in test [7] and in test [8] was inactive. The compound was called inactive in test [9], in [2] and in test [3].

In the case of `Cc1ccccc1C(=O)Nc1cccc(OC(C)C)c1`, the result in test [1], in test [4], in [7], in test [8], in test [9] and in [2] was inactive. Also, the result in test [3] was inactive. In addition, the AC50 in test [5] is 61.9 µM (active); in test [6], 158 µM (active).

For the compound `CC(C)(C)CC(C)(C)c1ccc(O)cc1`, the outcome in [1], in test [4], in [5], in test [6], in [8] and in test [9] was inactive. The compound was called inactive in test [2] and in test [3]. For the same compound, the AC50 in [5] was 17.1 µM (active) and 18 µM (active); in [6] it was 14.4 µM (active); in test [8], 19.4 µM (active).

Consider `BrCCBr`, for which the result in test [1], in test [4], in [5], in test [6], in [7] and in [8] was inactive. Further, the call in [9], in test [2], in [10] and in test [3] was inactive.

Take `O=C(O)C(F)(F)C(F)(F)C(F)(F)C(F)(F)C(F)(F)C(F)(F)F`: the outcome in [1], in [4], in [5], in test [6], in test [7] and in test [8] was inactive. Moreover, the compound was classed as inactive in [9], in [2], in test [10] and in test [3].

As to `Oc1ccc(-c2ccccc2)cc1`, the outcome in test [1], in [4], in test [6], in test [7], in [8] and in [2] was inactive. In test [3], the result was inactive. Besides, the AC50 is 44.9 µM (active) in test [5], 26.8 µM (active) in test [9] and 154 µM (active) in test [10].

On to `CCOP(=S)(OCC)SCSP(=S)(OCC)OCC`, for which the compound was called inactive in [1], in test [4], in test [5], in test [6], in [7] and in test [8]. Moreover, the outcome in [9], in test [2], in test [10] and in [3] was inactive.

As for `CC12CC1(C)C(=O)N(c1cc(Cl)cc(Cl)c1)C2=O` (centres undefined), the compound was called inactive in test [1], in [4], in test [5], in test [6], in test [7] and in [8]. The call in test [9], in test [2] and in [3] was inactive.

As to `CCC1(c2ccc(N)cc2)CCC(=O)NC1=O` (centres undefined), the result in test [1], in [4], in test [5], in [6], in test [7] and in test [8] was inactive. The compound was classed as inactive in test [9], in test [2] and in [3].

`Nc1ncc([N+](=O)[O-])s1`: the result in test [1], in [4], in test [5], in [6], in test [8] and in [9] was inactive. Moreover, the compound was called inactive in test [2], in [10] and in [3]. In test [7], the AC50 was 62 µM (active).

Regarding `CN(C)P(=O)(N(C)C)N(C)C`, the compound was classed as inactive in test [1], in [4], in [5], in test [6], in test [7] and in test [8]. Also, the call in test [9], in test [2], in [10] and in [3] was inactive.

On to `CC(=O)c1cc(C(C)(C)C)cc2c1CCC2(C)C`, for which the AC50 is 100 µM (active) in test [1]; 159 µM (active) in test [4]; 62.5 µM (active) in test [5]; 26.1 µM (active) in test [6]; 70.4 µM (active) in test [8]; 161 µM (active) in test [9]. The AC50 in test [3] was 171 µM (active). Moreover, the compound was classed as inactive in test [7] and in test [2].
